The source made the active and inactive calls.
Key:
[1] = binders of probe aFSTL3 on microarray, primary screen, stem cell growth factor project, biochemical, small-molecule microarray, fluorescence 635/667 (AID 1064); conditions: higher = more signal;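 further: measures binding of the biotinylated anti-FSTL3 antibody to printed compounds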
[2] = binders from COS7 lysate, DM2A8 probe, primary screen, torsin A project, cell lysate, small-molecule microarray, fluorescence 635/667 (AID 1065); conditions: higher = more signal, COS7 lysate expressing mutant human TOR1A
[3] = binders of probe aFGF2 on microarray, primary screen, stem cell growth factor project, biochemical, small-molecule microarray, fluorescence 635/667 (AID 1067); conditions: higher = more signal;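 further: measures binding of biotinylated aFGF2 protein to printed compounds on slides; z-score merges feature fluorescence and signal-to-noise across triplicate slides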
[4] = binders of probe aFGF10 on microarray, primary screen, stem cell growth factor project, biochemical, small-molecule microarray, fluorescence 635/667 (AID 1071); conditions: higher = more signal;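 further: score merges 667 nm spot intensity and signal to noise from triplicate slides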
[5] = target: Neurogenic locus notch homolog protein 2 (Homo sapiens) (UniProt Q04721); experiment: Notch2 binders on small-molecule microarrays, primary screen, biochemical, small-molecule microarray, 635 nm fluorescence, stem cell growth factors (AID 1073); conditions: Notch2 binding, higher = more signal
[6] = target: Pro-neuregulin-1, membrane-bound isoform (Homo sapiens) (UniProt Q02297); experiment: NRG1 binders on small-molecule microarrays, primary screen, psychiatric disease protein project, biochemical, small-molecule microarray, fluorescence 635/667 (AID 1075); conditions: NRG1 binding, 635 nm fluorescence, higher = more signal;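 further: score combines 667 nm spot fluorescence with signal to noise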
[7] = test system: Neuregulin-1 EGF-like domain; experiment: binders of neuregulin-1 EGF-like domain, primary screen, biochemical, small-molecule microarray, 635 nm fluorescence (AID 1081); conditions: small-molecule microarray binding, higher = more signal;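 further: binding of the protein to compounds printed on small-molecule microarray slides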
[8] = FRG1 promoter luciferase signal modulators, primary screen, FRG1 inhibition for FSHD, cell-based, C2C12 myotubes, firefly/Renilla luciferase, luminescence (AID 1084); conditions: higher = more signal, called active from +8 up or from −8 down
[9] = binders of probe aFST on microarray, primary screen, stem cell growth factor project, biochemical, small-molecule microarray, fluorescence 635/667 (AID 1086); conditions: higher = more signal;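 further: score merges 667 nm fluorescence with signal-to-noise of each printed compound spot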
[10] = binders of probe aHhip on microarray, primary screen, stem cell growth factor project, biochemical, small-molecule microarray, fluorescence 635/667 (AID 1087); conditions: higher = more signal;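 further: score merges spot fluorescence at 667nm with spot signal to noise ratio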

Sequence of Pro-neuregulin-1, membrane-bound isoform (Homo sapiens) (Q02297 whole entry, looked up, the tested form may be a part, canonical isoform): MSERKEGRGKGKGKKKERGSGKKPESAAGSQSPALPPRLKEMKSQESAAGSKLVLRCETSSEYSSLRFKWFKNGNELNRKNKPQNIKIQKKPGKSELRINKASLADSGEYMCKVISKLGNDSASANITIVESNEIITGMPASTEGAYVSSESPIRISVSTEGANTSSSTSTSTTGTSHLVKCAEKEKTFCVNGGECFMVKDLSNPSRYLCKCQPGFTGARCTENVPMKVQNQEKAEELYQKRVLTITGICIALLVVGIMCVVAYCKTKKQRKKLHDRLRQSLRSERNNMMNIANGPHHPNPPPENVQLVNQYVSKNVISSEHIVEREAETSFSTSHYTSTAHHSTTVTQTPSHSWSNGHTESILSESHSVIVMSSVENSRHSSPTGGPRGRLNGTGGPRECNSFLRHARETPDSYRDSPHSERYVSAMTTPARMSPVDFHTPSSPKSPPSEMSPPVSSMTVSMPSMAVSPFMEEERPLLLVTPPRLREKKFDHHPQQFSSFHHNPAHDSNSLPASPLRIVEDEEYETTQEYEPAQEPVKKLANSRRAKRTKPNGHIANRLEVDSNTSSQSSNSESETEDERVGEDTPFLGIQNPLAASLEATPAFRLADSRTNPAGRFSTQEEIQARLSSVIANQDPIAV
Sequence of Neurogenic locus notch homolog protein 2 (Homo sapiens) (Q04721 whole entry, looked up, canonical isoform): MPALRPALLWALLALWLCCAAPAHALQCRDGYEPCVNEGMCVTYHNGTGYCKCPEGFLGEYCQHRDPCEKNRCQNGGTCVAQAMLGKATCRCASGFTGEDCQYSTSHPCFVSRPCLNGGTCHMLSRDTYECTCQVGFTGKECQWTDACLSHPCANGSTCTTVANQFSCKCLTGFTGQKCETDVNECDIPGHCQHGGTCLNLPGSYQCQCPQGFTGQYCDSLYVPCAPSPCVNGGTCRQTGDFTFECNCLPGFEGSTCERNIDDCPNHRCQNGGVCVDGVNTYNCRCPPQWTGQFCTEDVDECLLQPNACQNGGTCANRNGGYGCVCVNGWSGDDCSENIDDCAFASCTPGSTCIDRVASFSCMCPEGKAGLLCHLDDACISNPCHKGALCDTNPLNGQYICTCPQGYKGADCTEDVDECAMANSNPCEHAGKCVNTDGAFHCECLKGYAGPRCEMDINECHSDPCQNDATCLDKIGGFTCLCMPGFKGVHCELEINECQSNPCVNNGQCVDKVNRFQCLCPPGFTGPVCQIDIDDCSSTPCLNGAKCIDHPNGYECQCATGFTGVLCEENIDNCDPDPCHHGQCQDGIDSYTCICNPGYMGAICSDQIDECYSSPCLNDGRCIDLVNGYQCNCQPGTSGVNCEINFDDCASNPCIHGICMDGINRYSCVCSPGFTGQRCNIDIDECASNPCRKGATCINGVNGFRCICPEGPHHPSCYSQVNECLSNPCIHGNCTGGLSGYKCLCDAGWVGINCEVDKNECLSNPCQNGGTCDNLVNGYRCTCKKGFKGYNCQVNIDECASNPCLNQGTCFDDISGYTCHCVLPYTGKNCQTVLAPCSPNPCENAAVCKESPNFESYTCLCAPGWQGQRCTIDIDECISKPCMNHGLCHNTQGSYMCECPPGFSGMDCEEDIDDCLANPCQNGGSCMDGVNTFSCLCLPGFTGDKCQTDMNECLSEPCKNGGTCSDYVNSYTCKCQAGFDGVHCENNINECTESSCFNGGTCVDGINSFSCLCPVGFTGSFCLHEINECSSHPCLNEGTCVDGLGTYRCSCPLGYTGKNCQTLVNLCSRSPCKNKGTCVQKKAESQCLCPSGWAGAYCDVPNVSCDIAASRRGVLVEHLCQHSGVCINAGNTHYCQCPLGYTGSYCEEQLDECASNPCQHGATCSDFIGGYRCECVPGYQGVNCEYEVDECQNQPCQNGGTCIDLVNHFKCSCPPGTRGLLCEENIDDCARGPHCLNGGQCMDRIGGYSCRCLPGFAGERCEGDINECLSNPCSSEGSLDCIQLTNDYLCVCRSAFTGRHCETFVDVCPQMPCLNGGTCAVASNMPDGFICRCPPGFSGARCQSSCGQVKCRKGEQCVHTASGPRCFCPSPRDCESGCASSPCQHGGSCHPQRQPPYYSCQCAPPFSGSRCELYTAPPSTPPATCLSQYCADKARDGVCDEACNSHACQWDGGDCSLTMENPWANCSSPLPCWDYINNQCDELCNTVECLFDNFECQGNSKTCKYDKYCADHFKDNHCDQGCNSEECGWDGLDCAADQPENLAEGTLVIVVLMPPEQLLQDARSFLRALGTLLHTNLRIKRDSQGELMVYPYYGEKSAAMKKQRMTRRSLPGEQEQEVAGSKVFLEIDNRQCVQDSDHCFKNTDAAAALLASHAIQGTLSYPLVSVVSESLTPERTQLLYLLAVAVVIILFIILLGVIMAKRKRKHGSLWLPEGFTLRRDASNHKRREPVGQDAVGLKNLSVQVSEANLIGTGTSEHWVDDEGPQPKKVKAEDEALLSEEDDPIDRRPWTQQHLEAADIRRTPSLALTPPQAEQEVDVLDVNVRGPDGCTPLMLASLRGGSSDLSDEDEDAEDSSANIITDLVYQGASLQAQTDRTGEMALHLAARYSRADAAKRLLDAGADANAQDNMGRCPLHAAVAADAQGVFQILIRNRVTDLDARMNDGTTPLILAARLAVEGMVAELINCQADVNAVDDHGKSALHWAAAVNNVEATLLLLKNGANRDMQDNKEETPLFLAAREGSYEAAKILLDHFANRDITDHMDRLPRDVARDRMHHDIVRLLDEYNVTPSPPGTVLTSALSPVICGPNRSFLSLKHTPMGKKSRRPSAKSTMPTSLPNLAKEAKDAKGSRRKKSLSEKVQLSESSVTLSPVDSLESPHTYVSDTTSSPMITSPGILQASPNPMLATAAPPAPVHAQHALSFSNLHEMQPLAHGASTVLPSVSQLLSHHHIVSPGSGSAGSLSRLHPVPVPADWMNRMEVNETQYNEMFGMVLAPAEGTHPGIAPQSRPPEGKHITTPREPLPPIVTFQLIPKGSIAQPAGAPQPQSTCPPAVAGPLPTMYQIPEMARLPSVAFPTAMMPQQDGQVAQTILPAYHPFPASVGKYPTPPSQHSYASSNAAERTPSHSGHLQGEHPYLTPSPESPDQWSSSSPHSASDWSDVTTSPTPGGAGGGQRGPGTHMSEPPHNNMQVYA

Row | SMILES | composite z-score [1] | composite z-score [2] | composite z-score [3] | composite z-score [4] | composite z-score [5] | composite z-score [6] | composite z-score [7] | z-score [8] | composite z-score [9] | composite z-score [10]
1 | C=C(/C(=C/C[C@@H](OC(C)=O)c1ccccc1OCCO)c1cnc2ccccc2c1)C(C)C | -0.0572 | 1.23 | -0.166 | 0.758 | 1.13 | 0.179 | 0.911 | -0.698 (inactive) | 0.0287 | -0.344
2 | COCCOC(=O)N1C(=O)[C@@]2(c3cc(C#CCCO)ccc31)[C@H](c1ccc(OCCO)cc1)N1[C@H](c3ccccc3)[C@H](c3ccccc3)OC(=O)[C@H]1[C@@H]2C(=O)N1CCc2cc(OC)c(OC)cc2C1 | -0.392 | 0.444 | -0.0732 | 0.375 | 0.921 | 0.635 | 1.25 | -0.355 (inactive) | 0.159 | -0.0618
3 | C[C@]12C(=O)N(CCCO)[C@@H]3C(=O)N(c4ccc(Cl)cc4)CC=CC31O[C@@H]1/C=C\CCCOC(=O)C12 (stereo not given in full) | -0.157 | -0.549 | -0.0895 | -0.512 | -1.37 | -0.0724 | 1.13 | 1.43 (inactive) | -0.67 | -0.363
4 | COCCOC(=O)N1C(=O)[C@@]2(c3cc(C#Cc4ccc(OC)cc4)ccc31)[C@H](C(=O)N1CCc3cc(OC)c(OC)cc3C1)[C@H]1C(=O)O[C@H](c3ccccc3)[C@H](c3ccccc3)N1[C@@H]2c1ccc(O)cc1 | -0.285 | 0.613 | -0.129 | 0.64 | 1.47 | 1.17 | 1.19 | 0.707 (inactive) | -0.0689 | -0.297
5 | CC(C)=CCCC(C)=CC(O)C1C=CC2C(=O)N(c3ccccc3)C(=O)C2N1Nc1ccc([N+](=O)[O-])cc1 (stereo not given) | -0.265 | 0.148 | 0.0159 | 0.344 | 1.59 | 1.64 | 1.28 | -1.01 (inactive) | 0.852 | -0.0237
6 | CCOC(=O)C[C@H]1[C@H](OC(=O)c2cc3ccccc3oc2=O)[C@@H](NC(=O)c2ccc3ccccc3n2)c2cc(OCCCO)ccc2N1C(=O)c1ccc2ccccc2n1 | 1.37 | 0.14 | -0.0342 | 0.936 | 0.114 | -0.0114 | 1.06 | -0.21 (inactive) | 0.787 | 0.177
7 | CCC[C@@H]1C[C@@]1(CCC)[C@@H](NC(=O)c1ccco1)c1ccc(Cl)cc1 | -0.0089 | -0.441 | -0.163 | 0.0059 | -0.259 | -0.656 | -1.26 | -0.632 (inactive) | 0.161 | -0.313
8 | C#CCOC(=O)N[C@H](C=CCCCC)c1ccccc1 | 0.209 | 0.108 | 0.0934 | 0.239 | 1.33 | 2.33 | 1.31 | -0.237 (inactive) | 0.129 | 0.382
9 | COCCOC(=O)N1C(=O)[C@@]2(c3cc(C#Cc4ccc(OC)cc4)ccc31)[C@H](C(N)=O)[C@H]1C(=O)O[C@H](c3ccccc3)[C@H](c3ccccc3)N1[C@@H]2c1ccc(OCCO)cc1 | -0.358 | 0.562 | 0.0014 | 0.62 | 1.17 | 0.869 | 1.28 | 0.574 (inactive) | 0.512 | -0.251
10 | O=C1N(Cc2ccccc2)c2ccccc2[C@H]2OC(c3ccc(OCCCO)cc3)=N[C@@]12CCS(=O)(=O)c1ccccc1 | 0.149 | 0.527 | 0.11 | 0.951 | 0.931 | 1.76 | 1.28 | -1.25 (inactive) | 0.574 | 0.167
11 | CCCC=C(CCC)[C@@H](NS(=O)(=O)c1cccc2cccnc12)c1ccc(C(=O)OC)cc1 | 3.16 | 1.19 | 0.84 | 1.65 | 1.59 | 0.136 | 0.83 | 1.76 (inactive) | 3.43 | 0.754
12 | O=C1NC(=O)C2C1C=CC(C(O)c1ccc(-c3ccccc3)s1)N2Nc1ccccn1 (stereo not given) | 0.536 | 0.259 | -0.0605 | 0.444 | 1.31 | 1.27 | 0.988 | 0.703 (inactive) | 0.781 | -0.191
13 | C[N+](C)(C)CCCC[C@@H]1NC(=O)[C@@H]2C[C@H](C(=O)NCCCCCNC(=O)CS)[C@H](c3cccc(OCCO)c3)N2C1=O | -0.129 | 0.5 | 0.0402 | 0.294 | 0.151 | 0.634 | 1.21 | -0.669 (inactive) | -0.0763 | 0.138
14 | [N-]=[N+]=Nc1ccccc1[C@@H]1OC(c2ccc(OCCCO)cc2)=N[C@]1(CCS(=O)(=O)c1ccccc1)C(=O)NCc1ccccc1 | 0.207 | 0.599 | 0.294 | 0.655 | 1.52 | 1.9 | 1.1 | 0.271 (inactive) | 1.8 | -0.196
15 | CCCNC(=O)[C@@]1(Sc2ccc(C)cc2)CC(=O)N(Cc2ccccc2)[C@@H]1c1ccc(CO)cc1I | 1.33 | -0.0477 | -0.0917 | -0.008 | 0.367 | 0.848 | 1.23 | -1.9 (inactive) | 0.692 | -0.0346
16 | CC(C)c1ccc(NN2C(C(O)c3cccs3)C=CC3C(=O)N(c4ccccc4)C(=O)C32)cc1 (stereo not given) | 0.222 | -0.14 | 0.117 | 0.353 | 1.66 | 1.54 | 1.19 | -1.87 (inactive) | 0.979 | 0.122
17 | CCCc1cc2c(n1Cc1ccc(OC)cc1)C(C)C1CN(C(=O)c3ccccc3)C(C)(C(=O)OC)C21 (stereo not given) | 1.24 | 0.575 | 0.354 | 0.345 | 1.59 | 1.81 | 1.2 | -0.0832 (inactive) | 1.14 | -0.127
18 | CC1CC/C=C\[C@H]2OC34C=CCN(c5ccc(Cl)cc5)C(=O)[C@H]3N(C(CO)C(C)C)C(=O)[C@]4(C)C2C(=O)O1 (stereo not given in full) | -0.128 | 1.9 | -0.146 | -0.38 | -0.594 | 1 | 1.47 | 0.51 (inactive) | -0.637 | 0.0373
19 | C[C@H]1ON(c2ccccc2)[C@@H](c2ccccc2)[C@@H]1C(=O)N1C(=O)OC[C@@H]1c1ccccc1 | -0.331 | -0.111 | -0.019 | 0.602 | 0.527 | 0.211 | 0.656 | 0.84 (inactive) | 0.0477 | -0.374
20 | COC(=O)[C@@]1(Cc2ccc(OC)cc2)[C@H]2c3cc(C(=O)N(C)C)n(Cc4cc(F)c(F)c(F)c4)c3C[C@H]2CN1C(=O)c1ccccc1 | 0.831 | -0.136 | 0.329 | 0.594 | 1.74 | 1.81 | 1.08 | 2.19 (inactive) | 1.24 | 0.987
21 | COC(=O)[C@@]1(Cc2ccccc2)[C@H]2c3cc(C(=O)N4CCCC4)n(CCO)c3C[C@H]2CN1C(=O)c1ccccc1 | 1.35 | 2.52 | 0.759 | 0.77 | 1.58 | 1.62 | 1.15 | -0.292 (inactive) | 2.6 | 0.216
